Test results from PubChem BioAssay AID588689 (Southern Research Specialized Biocontainment Screening …, 2011).
The whole screen tested about 340,000 compounds, of which about 1,000 (0.29%) were called active. No stated cut-off is given here; in the data, inconclusive means inhibition above about 29% without an active follow-up result; inactive means below that. A selection follows. Entries with a potency or affinity are not part of this list.

The compounds below were run against Genome polyprotein (Dengue virus type 2 (strain 16681-PDK53)) (UniProt P29991) (assay: Dengue-2 NS5 methyltransferase inhibitors, primary screen, biochemical, confirmation dose response (AID 588689)). Details: Dengue-2 NS5 methyltransferase capping enzyme assay, at 25 µM, hits give high values.
Genome polyprotein (Dengue virus type 2 (strain 16681-PDK53)), sequence (P29991 whole entry, looked up): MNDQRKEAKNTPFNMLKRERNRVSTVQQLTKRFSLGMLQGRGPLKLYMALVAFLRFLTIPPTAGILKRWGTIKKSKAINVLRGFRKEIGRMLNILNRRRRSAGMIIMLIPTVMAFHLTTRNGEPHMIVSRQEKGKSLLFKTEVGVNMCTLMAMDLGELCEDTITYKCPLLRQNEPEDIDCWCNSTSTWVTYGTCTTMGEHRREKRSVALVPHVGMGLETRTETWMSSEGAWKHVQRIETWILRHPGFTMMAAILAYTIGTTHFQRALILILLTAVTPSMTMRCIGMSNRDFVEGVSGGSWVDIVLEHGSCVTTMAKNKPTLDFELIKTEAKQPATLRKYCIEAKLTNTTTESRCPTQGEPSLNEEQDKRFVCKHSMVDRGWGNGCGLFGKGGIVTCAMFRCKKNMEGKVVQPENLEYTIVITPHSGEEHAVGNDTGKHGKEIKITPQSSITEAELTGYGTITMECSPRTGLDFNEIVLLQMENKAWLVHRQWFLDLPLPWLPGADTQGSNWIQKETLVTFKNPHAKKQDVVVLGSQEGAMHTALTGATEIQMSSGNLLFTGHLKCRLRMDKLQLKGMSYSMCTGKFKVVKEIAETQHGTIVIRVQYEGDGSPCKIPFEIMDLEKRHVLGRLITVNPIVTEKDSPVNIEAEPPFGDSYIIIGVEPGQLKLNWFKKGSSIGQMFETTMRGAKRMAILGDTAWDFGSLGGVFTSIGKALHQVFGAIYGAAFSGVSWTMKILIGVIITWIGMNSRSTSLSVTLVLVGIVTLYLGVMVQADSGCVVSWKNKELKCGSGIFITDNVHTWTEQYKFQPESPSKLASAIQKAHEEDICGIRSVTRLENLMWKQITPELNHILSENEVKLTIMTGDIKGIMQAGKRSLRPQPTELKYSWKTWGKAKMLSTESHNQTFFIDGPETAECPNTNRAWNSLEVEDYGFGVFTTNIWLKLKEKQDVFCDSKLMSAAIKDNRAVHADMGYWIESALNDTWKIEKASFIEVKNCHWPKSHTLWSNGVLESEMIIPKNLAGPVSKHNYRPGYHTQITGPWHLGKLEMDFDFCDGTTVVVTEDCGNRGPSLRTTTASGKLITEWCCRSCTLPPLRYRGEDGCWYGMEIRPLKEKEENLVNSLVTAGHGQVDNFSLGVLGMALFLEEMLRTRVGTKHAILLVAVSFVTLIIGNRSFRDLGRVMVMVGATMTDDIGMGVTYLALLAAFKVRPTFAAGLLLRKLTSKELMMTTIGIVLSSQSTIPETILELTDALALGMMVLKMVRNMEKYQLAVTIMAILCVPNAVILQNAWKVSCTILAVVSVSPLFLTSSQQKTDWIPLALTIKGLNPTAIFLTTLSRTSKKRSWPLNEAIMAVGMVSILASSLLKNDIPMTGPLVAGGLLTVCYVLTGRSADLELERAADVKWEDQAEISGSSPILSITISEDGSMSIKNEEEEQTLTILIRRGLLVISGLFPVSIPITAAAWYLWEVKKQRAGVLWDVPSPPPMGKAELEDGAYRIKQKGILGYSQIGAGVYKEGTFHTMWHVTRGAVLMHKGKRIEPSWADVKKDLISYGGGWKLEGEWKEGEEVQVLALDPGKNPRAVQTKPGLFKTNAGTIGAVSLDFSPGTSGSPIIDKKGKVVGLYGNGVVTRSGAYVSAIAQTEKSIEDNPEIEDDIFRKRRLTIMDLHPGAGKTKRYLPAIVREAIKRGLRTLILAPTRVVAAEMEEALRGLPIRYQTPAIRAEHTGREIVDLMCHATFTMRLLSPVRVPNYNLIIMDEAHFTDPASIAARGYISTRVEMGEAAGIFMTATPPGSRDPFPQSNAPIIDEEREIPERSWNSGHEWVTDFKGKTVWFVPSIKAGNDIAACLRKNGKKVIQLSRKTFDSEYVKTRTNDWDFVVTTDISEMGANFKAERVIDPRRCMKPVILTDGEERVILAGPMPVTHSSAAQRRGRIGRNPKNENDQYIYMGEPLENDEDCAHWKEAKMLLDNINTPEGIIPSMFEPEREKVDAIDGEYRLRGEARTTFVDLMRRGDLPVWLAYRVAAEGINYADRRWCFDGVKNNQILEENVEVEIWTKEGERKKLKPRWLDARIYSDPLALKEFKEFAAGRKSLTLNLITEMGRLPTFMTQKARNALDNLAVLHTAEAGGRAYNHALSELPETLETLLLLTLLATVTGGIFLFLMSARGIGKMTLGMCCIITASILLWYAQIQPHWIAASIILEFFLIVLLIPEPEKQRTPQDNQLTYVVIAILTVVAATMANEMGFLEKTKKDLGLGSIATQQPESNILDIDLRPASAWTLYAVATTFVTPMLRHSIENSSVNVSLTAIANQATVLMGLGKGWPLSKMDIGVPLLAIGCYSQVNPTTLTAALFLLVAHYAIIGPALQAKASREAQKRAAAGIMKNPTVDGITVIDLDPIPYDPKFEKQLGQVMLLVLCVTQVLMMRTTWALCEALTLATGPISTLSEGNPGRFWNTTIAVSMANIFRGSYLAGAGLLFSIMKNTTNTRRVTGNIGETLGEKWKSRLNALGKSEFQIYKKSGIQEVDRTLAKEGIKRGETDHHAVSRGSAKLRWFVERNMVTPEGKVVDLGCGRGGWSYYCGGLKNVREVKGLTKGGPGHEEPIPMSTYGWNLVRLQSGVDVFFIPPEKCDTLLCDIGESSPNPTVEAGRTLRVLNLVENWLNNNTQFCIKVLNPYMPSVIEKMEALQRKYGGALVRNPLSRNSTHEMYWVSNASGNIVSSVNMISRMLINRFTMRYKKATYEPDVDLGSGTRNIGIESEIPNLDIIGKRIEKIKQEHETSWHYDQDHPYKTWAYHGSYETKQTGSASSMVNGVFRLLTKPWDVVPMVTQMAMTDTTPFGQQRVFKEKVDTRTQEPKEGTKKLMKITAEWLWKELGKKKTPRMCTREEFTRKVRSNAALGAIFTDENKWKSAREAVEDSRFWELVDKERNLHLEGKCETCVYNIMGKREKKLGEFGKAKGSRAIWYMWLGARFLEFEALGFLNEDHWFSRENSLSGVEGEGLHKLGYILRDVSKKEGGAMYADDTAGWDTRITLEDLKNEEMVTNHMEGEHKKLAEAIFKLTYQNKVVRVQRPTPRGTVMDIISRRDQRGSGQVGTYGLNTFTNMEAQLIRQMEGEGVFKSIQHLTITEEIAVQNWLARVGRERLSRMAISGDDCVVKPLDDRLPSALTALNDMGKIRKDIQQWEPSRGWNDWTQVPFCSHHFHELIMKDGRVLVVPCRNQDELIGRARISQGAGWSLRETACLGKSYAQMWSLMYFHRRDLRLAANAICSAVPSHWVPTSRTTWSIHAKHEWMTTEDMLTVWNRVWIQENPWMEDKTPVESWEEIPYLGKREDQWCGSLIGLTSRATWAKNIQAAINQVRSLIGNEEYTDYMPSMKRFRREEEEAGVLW

inhibition, inactive:
CCCCOc1ccc(-c2cnc3ccccc3n2)cc1 1.6%
Cc1cc(N2CCC(C(=O)NCC3CC3)CC2)nc(-c2ccccc2)n1 -10.6%
COC(=O)N(C)C[C@H]1OCc2cnnn2CCCC(=O)N([C@@H](C)CO)C[C@@H]1C 0%
CC1=NOC(=O)/C1=C\c1ccc(-c2ccccc2Br)o1 3.96%
CC1(C)OC(=O)C(=Cc2ccc(-c3ccc(Cl)c(C(=O)O)c3)o2)C(=O)O1 -35.6%
CC1=NOC(=O)/C1=C\c1ccc(-c2ccc(Br)cc2)o1 24.5%
CC1=NOC(=O)/C1=C/c1ccc(-c2ccc(Cl)cc2)o1 19%
CC1=NOC(=O)/C1=C\c1ccc(-c2cccc(Cl)c2)o1 6.14%
CC(C)N1C(=O)S/C(=C\c2ccc(-c3ccc(Cl)c(C(=O)O)c3)o2)C1=O 9.54%
CC(=O)N(c1ccccc1)c1nc2ccccc2s1 -3.1%
O=C(CNCc1ccccc1Cl)Nc1ccc(C(=O)N2CCCCC2)cc1 -14.1%
CNC(=O)c1ccsc1NC(=O)CS(=O)(=O)c1ccc(F)cc1 -0.55%
CCN1CCN(CCCN(Cc2ccco2)C(=S)Nc2cccc(Cl)c2C)CC1 5.26%
Nc1cc(=O)[nH]c(SCC(=O)Nc2cccnc2Cl)n1 11.6%
O=C1OC(c2ccccc2)=N/C1=C/c1cccc(OC(=O)c2cccs2)c1 6.35%
COc1cc(C=C2C(=O)c3ccccc3C2=O)cc(OC)c1 18%
COc1ccc(-n2c(C)cc(/C=C3\C(=O)NN(c4ccccc4)C3=O)c2C)cc1 3.87%
N#C/C(=C\c1cccc(OC(=O)c2cccs2)c1)C(N)=O -25%
COc1cc(/C=C2/C(=O)NN(c3ccccc3)C2=O)cc(Br)c1O -40.3%
Cc1cc(/C=C2\C(=O)NN(c3ccccc3)C2=O)c(C)n1-c1ccccc1O 2.89%
O=C1NN(c2ccc(Br)cc2)C(=O)/C1=C\c1ccc(O)cc1O -25.4%
COc1cccc(/C=C2\CCc3ccccc3C2=O)c1 1.96%
COc1cccc(/C=C2/NC(=O)N(CC(=O)Nc3ccc(C)cc3)C2=O)c1OCc1cccc(C(=O)O)c1 -3.96%
Cc1ccc2nc(-c3ccccc3)cc(C(=O)N3CCc4ccccc4C3)c2c1 -5.47%
NC(N)=N/N=C/c1ccc(OCc2ccccc2Cl)cc1 -0.7%
Cc1ccc(-c2nc3c(c(=O)c4ccccc4n3C)c(=O)n2-c2ccc(F)cc2)cc1 0.78%
